Data reported in PubChem BioAssay AID624167 (Sanford-Burnham Center for Chemical Genomics, 2012).

Test: inhibition of PEG-3 promoter-driven reporter – cell-based, HeLa, luciferase, CREF/GAPDH counter-screen panel, dose response (AID 624167)
Conditions: CREF/GAPDH counter-screens; run 1, dose range 1, at 100 µM (top of the series)

Compound | inhibition
COC(COC(N)=O)C1=C(N2CC2)C(=O)C(C)=C(N2CC2)C1=O (stereo not drawn) | 84.3%
CCC(c1nnnn1-c1ccc2c(c1)OCCO2)N1CCC(n2c(=O)[nH]c3ccccc32)CC1 (stereo not drawn) | 92.4%
COc1cc2nc(CN3CC=C(c4ccccc4)CC3)[nH]c(=O)c2cc1OC | 56.3%
CC1=CC2/C=C(\C)CCC(O)C(O)/C=C/C(=O)C23C(=O)NC(CC(C)C)C3C1C (stereo not drawn) | 99.8%
CC(=O)OC1CC[C@]2(C#N)[C@H]3CC[C@]4(C)[C@H](C5C=CC(=O)O5)CCC4(O)C3CCC2(O)C1 (stereo partly drawn) | 77.9%
CC(=O)OC1(C)CC(C)C(=O)C(C(O)CC2CC(=O)NC(=O)C2)C1 (stereo not drawn) | 89.5%
C=Cc1cc(OC)c2c(c1)c(=O)oc1c2cc(OC)c2c(O)ccc(C3OC(C)C(O)C(C)(O)C3O)c21 (stereo not drawn) | -12.4%
O=C(CSC1c2ccccc2-c2ccccc21)N/N=C/c1ccccc1O | 60.3%
